The source of these data is PubChem BioAssay (EPA / NIEHS).

Results filed as inconclusive are left out. Activity calls are given as the source filed them. How the source made its calls: active means hit-call score of the fitted dose curve at least 0.9, where 1 is the maximum; inconclusive means response in the unintended direction; inactive means score below 0.9.

By AC50 is commonly meant the midpoint of the concentration-response curve, whichever way the signal moves.

The target of experiment [1] is Estrogen-related receptor gamma (Homo sapiens) (UniProt P62508). The experiment is described as follows: ATG_ERRg_TRANS: Attagene TRANS-FACTORIAL HepG2 Assay for human Estrogen-Related Receptor gamma (ERRg) (AID 2282977).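 Further: hits increase reporter signal over DMSO so potencies reflect activators.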 To be noted: HepG2 Attagene TRANS reporter, ERRg transactivation. An outline of the steps:
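HepG2 cells transiently transfected with multiplexed GAL4-UAS reporter units and chimeric NR-Gal4 constructs were exposed to test chemicals for 24 h. Reporter mRNA was measured by RT-PCR, 6-FAM primer extension, HpaI digestion and capillary electrophoresis; gain-of-signal versus DMSO.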

Experiment [2] has as its target Oxysterols receptor LXR-alpha (Homo sapiens) (UniProt Q13133). The experiment is described as follows: ATG_LXRa_TRANS: Attagene TRANS-FACTORIAL HepG2 Assay for human Liver X Receptor alpha (LXRa) (AID 2282980). To be noted: HepG2 Attagene TRANS reporter, LXRa transactivation. An outline of the steps: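 In this multiplexed TRANS system, compounds act on HepG2 cells carrying GAL4-UAS reporter units and a receptor-GAL4 fusion for 24 h. Induced reporter RNA is amplified, fluorescently labelled and sized by capillary electrophoresis, with DMSO as baseline.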

The target of experiment [3] is Oxysterols receptor LXR-beta (Homo sapiens) (UniProt P55055). The experiment can be described thus: ATG_LXRb_TRANS: Attagene TRANS-FACTORIAL HepG2 Assay for human Liver X Receptor beta (LXRb) (AID 2282981). To be noted: HepG2 Attagene TRANS GAL4-LXRb reporter, mRNA. Summed up: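 HepG2 cells transiently transfected with multiple reporter transcription units carrying chimeric NR-Gal4 proteins acting on GAL4-UAS reporters; compound exposure 24 h. Reporter mRNA quantified by RT-PCR, 6-FAM labelling, HpaI digestion and capillary electrophoresis; gain of signal versus DMSO.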
Oxysterols receptor LXR-beta (Homo sapiens), sequence (P55055 whole entry, looked up, the tested form may be a part): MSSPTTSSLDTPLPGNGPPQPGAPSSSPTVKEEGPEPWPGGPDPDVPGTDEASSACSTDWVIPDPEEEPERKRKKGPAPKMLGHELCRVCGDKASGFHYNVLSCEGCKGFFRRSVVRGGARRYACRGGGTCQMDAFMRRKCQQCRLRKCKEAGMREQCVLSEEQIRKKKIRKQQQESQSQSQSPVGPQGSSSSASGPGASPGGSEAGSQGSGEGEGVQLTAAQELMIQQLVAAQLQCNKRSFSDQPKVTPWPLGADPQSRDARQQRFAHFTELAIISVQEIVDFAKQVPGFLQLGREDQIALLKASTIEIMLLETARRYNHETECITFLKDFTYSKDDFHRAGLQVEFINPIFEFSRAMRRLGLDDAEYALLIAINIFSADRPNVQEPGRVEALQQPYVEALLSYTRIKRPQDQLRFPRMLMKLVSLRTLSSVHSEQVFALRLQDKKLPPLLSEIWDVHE

The target in experiment [4] is Hepatocyte nuclear factor 4-alpha (Homo sapiens) (UniProt P41235). The experiment can be described thus: ATG_HNF4a_TRANS: Attagene TRANS-FACTORIAL HepG2 Assay for human Hepatocyte Nuclear Factor 4 alpha (HNF4a) (AID 2282982). To be noted: HepG2 HNF4a transactivation reporter, mRNA readout. An outline of the steps: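 HepG2 cells transiently transfected with multiplexed GAL4-UAS reporter units responsive to chimeric NR-GAL4 proteins; compound exposure 24 h. Reporter mRNA quantified by RT-PCR, 6-FAM labelling, HpaI digestion and capillary electrophoresis; gain of signal versus DMSO baseline.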
Hepatocyte nuclear factor 4-alpha (Homo sapiens), sequence (P41235 whole entry, looked up, the tested form may be a part): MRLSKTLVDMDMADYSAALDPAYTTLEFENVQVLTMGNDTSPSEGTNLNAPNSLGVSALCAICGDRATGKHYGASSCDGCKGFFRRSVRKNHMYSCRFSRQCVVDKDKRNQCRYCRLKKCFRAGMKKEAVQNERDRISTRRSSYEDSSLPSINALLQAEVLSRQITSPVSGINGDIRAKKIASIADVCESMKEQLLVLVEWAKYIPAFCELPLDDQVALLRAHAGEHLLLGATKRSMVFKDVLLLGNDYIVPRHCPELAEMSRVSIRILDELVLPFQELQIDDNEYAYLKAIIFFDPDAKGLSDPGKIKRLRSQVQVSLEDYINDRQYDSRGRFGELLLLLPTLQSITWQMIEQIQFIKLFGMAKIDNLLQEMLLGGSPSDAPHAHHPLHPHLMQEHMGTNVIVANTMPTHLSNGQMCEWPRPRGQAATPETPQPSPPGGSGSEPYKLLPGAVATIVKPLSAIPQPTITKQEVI

Experiment [5] in a line: ATG_M_06_TRANS: Attagene TRANS-FACTORIAL HepG2 Assay for M06 Transcription Factor (Internal Marker) (AID 2282983).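 On AC50: potency for rise in reporter mRNA above DMSO baseline.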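 On outcome: reporter transcript level by RT-PCR then capillary electrophoresis fluorescence.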 To be noted: HepG2 Attagene TRANS M06 internal marker reporter. Summed up: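 Internal-marker background readout from a multiplexed TRANS reporter system in HepG2; 24 h dosing; mRNA induction quantified by RT-PCR plus capillary electrophoresis fluorescence; DMSO as negative control and baseline.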

A short description of experiment [6]: ATG_M_32_TRANS: Attagene TRANS-FACTORIAL HepG2 Assay for M32 Transcription Factor (Internal Marker) (AID 2282984).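 Further: transcript level of a background control reporter unit measured by RT-PCR and capillary electrophoresis.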 Particulars: HepG2 Attagene TRANS M32 internal marker reporter. Summed up: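 HepG2 cells transiently transfected with multiple GAL4-UAS reporter transcription units, dosed for 24 hours; reporter mRNA quantified by RT-PCR, 6-FAM primer extension, HpaI digestion and capillary electrophoresis. Gain-of-signal fitted versus DMSO baseline; internal background-control marker.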

Experiment [7] addresses Glucocorticoid receptor (Homo sapiens) (UniProt P04150). The experiment can be described thus: ATG_GR_TRANS: Attagene TRANS-FACTORIAL HepG2 Assay for human Glucocorticoid Receptor (GR) (AID 2282978).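 Further: activators score as hits since higher reporter transcript over DMSO is fitted.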 To be noted: HepG2 Attagene TRANS GR reporter, mRNA transcription. An outline of the steps: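 After 24 h incubation with test chemical, transfected HepG2 cells were lysed for RNA; reporter cDNA was amplified, FAM-labelled, HpaI-digested and sized on a capillary analyser. Signal gain relative to DMSO was scored.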

In experiment [8] the target is Bile acid receptor (Homo sapiens) (UniProt Q96RI1). The experiment is described as follows: ATG_FXR_TRANS: Attagene TRANS-FACTORIAL HepG2 Assay for Farnesoid X Receptor (FXR) (AID 2282979).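 Further: hits raise reporter mRNA above DMSO so AC50 marks FXR activation.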 To be noted: HepG2 Attagene TRANS FXR-GAL4 reporter transcription. An outline of the steps:
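After 24 h chemical treatment of transfected HepG2 cells, GAL4-UAS reporter transcripts driven by an exogenous FXR-GAL4 fusion were measured by RT-PCR and capillary electrophoresis. Increases over DMSO were fitted.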

Experiment [9] addresses Nuclear receptor subfamily 4 group A member 2 (Homo sapiens) (UniProt P43354). The experiment is described as follows: ATG_NURR1_TRANS: Attagene TRANS-FACTORIAL HepG2 Assay for human Nuclear Receptor Related Protein 1 (NURR1) (AID 2282985). Particulars: HepG2 Attagene TRANS reporter, mRNA readout. An outline of the steps: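 HepG2 cells transiently transfected with GAL4-UAS reporter units and chimeric NR-Gal4 constructs; chemical exposure 24 h. Reporter mRNA quantified by RT-PCR, fluorescent labelling and capillary electrophoresis; gain of signal fitted relative to DMSO baseline.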

Bile acid receptor (Homo sapiens), sequence (Q96RI1 whole entry, looked up, the tested form may be a part): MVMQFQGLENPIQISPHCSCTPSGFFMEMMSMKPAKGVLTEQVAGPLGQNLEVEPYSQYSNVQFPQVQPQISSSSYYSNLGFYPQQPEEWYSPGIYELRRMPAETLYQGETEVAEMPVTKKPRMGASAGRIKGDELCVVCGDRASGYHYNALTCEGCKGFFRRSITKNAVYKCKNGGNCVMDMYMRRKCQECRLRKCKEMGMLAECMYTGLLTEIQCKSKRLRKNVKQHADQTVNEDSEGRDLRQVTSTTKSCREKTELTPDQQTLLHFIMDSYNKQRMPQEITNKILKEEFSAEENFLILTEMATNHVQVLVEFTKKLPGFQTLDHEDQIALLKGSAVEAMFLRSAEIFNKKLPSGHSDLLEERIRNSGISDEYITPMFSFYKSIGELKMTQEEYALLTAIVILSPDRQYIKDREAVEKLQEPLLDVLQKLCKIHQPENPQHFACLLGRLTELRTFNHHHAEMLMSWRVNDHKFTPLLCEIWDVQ
Glucocorticoid receptor (Homo sapiens), sequence (P04150 whole entry, looked up): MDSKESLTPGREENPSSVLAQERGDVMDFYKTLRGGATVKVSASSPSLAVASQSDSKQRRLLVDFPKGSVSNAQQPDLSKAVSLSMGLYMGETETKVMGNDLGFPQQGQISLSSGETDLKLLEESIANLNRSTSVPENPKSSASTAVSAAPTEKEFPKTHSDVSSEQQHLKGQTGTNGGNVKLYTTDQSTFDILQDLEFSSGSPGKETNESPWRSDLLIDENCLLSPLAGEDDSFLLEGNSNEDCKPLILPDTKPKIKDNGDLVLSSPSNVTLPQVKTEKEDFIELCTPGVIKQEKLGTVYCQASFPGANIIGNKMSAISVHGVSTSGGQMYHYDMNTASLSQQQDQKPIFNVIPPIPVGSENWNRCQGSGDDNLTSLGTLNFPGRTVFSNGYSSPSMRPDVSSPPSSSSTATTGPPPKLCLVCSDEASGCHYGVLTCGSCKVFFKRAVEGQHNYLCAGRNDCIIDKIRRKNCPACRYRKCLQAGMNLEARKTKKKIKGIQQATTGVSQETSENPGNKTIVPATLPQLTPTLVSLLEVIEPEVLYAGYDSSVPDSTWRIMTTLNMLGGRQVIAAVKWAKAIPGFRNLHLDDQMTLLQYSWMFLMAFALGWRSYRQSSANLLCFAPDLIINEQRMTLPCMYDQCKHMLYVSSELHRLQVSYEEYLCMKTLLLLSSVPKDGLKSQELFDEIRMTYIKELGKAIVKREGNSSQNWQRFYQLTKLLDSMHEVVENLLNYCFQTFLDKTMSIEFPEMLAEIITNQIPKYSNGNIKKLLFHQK
Nuclear receptor subfamily 4 group A member 2 (Homo sapiens), sequence (P43354 whole entry, looked up, the tested form may be a part): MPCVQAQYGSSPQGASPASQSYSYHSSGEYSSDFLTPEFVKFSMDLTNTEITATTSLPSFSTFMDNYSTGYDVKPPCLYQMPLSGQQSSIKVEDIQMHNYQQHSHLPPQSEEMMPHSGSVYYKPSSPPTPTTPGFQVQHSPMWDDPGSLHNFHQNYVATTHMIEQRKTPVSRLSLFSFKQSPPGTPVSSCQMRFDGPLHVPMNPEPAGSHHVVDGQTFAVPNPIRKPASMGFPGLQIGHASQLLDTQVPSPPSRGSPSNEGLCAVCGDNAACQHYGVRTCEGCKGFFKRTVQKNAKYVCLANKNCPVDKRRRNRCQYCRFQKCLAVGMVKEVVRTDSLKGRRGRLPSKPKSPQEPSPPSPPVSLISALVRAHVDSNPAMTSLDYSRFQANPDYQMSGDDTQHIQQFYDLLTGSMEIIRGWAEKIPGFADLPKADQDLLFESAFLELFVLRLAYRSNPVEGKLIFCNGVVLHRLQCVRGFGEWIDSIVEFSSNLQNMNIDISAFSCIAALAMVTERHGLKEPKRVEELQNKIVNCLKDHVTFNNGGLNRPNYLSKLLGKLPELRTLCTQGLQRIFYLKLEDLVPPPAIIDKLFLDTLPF
Oxysterols receptor LXR-alpha (Homo sapiens), sequence (Q13133 whole entry, looked up, the tested form may be a part): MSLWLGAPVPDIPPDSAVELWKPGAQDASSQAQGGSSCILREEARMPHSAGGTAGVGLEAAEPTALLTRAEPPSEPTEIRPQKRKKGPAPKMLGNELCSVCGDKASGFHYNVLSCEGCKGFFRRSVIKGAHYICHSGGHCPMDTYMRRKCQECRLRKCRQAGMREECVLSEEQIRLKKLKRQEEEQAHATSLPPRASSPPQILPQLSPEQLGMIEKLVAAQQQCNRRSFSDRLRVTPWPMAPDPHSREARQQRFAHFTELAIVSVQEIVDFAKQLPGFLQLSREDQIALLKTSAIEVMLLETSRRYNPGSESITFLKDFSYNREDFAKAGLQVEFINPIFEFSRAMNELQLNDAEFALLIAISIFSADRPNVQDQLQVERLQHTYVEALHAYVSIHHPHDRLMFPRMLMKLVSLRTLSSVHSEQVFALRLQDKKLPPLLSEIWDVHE
Estrogen-related receptor gamma (Homo sapiens), sequence (P62508 whole entry, looked up, the tested form may be a part): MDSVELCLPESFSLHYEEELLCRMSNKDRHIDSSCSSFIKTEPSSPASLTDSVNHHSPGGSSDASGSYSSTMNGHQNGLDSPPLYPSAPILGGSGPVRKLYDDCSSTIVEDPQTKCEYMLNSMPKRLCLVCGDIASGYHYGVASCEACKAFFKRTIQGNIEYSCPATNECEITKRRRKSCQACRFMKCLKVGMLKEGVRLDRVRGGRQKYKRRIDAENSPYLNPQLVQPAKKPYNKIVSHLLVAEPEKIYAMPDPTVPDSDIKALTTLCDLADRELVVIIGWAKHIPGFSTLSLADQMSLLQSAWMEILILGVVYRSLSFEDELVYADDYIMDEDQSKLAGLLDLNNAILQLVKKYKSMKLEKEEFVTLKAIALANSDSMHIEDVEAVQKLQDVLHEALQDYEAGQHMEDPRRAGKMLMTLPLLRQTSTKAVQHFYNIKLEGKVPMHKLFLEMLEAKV

For `O=c1ssc(Cl)c1Cl`, the result in [1], in experiment [2], in experiment [3], in experiment [4], in experiment [5] and in [6] was inactive.

Regarding `CCOc1ccc(C(C)(C)COCc2cccc(Oc3ccccc3)c2)cc1`, the compound was called inactive in [7], in experiment [8], in [6] and in experiment [9].

With `CCCCC(CC)COC(=O)c1c(Br)c(Br)c(Br)c(Br)c1C(=O)OCC(CC)CCCC` (stereo unspecified), the call in experiment [8], in experiment [2], in experiment [3] and in experiment [5] was inactive.

Consider `O=[N+]([O-])c1cc(Cl)ccc1Cl`, for which the call in experiment [8], in experiment [2], in experiment [5] and in [6] was inactive.

On to `O=P(OCC(Br)CBr)(OCC(Br)CBr)OCC(Br)CBr` (stereo unspecified), for which the compound was classed as inactive in experiment [5].

As for `CC(Cl)(Cl)C(=O)O`, the call in experiment [5], in [6] and in experiment [9] was inactive.

Consider `c1ccc2c(c1)sc1ccccc12`, for which the compound was classed as inactive in [8], in experiment [2], in experiment [3], in experiment [5] and in experiment [6].

As to `Nc1cc2c3c(c1)C(c1ccccc1)=N[C@@H](NC(=O)c1cccnc1)C(=O)N3CC2`, the result in experiment [7], in experiment [3], in experiment [4], in experiment [5], in experiment [6] and in experiment [9] was inactive.

In the case of `OCC(F)(F)OC(F)(F)C(F)(F)OC(F)(F)C(F)(F)OC(F)(F)CO`, the outcome in experiment [8], in experiment [2], in experiment [3], in experiment [4], in experiment [5] and in [9] was inactive.

As for `Oc1ccc(I)cc1`, the outcome in experiment [8], in [3], in experiment [5], in [6] and in [9] was inactive.

As to `c1ccc(OP(Oc2ccccc2)Oc2ccccc2)cc1`, in [6], the compound was classed as inactive.

Consider `N#C/C=C/c1ccccc1`, for which the compound was classed as inactive in experiment [4], in experiment [5], in experiment [6] and in experiment [9].

For the compound `c1nc[nH]n1`, the compound was classed as inactive in [3], in [5], in experiment [6] and in experiment [9].

With `C=CC(=O)OCC(CC)(COC(=O)C=C)COC(=O)C=C`, the call in [7], in [4], in [5] and in [9] was inactive.

Turning to `CSC(C)(C)C=NO`, the compound was classed as inactive in experiment [5] and in experiment [9].

On to `c1cc2c3c(cccc3c1)CC2`, for which the result in experiment [7], in experiment [3], in [4] and in experiment [6] was inactive.

For `CC(Cl)CN(C)C` (stereo unspecified), the result in experiment [2], in experiment [5] and in experiment [6] was inactive.

Take `ClC(Cl)=C(c1ccc(Cl)cc1)c1ccccc1Cl`: the call in experiment [8], in experiment [3], in experiment [5] and in experiment [9] was inactive.

Regarding `CCCN(CCC)c1c([N+](=O)[O-])cc(C(C)C)cc1[N+](=O)[O-]`, the result in experiment [9] was inactive.

Consider `OCC(F)(F)OC(F)(F)C(F)(F)OC(F)(F)CO`, for which the result in experiment [8], in experiment [5], in experiment [6] and in [9] was inactive.

As for `CCN(CC)c1ccccc1`, the compound was called inactive in experiment [2], in experiment [4] and in [9].

Regarding `CCOP(=S)(OCC)SCSc1ccc(Cl)cc1`, the compound was classed as inactive in [8], in experiment [3], in [4], in experiment [6] and in experiment [9].

As for `OCC1CO1` (stereo unspecified), the compound was called inactive in experiment [2], in experiment [3], in [4], in [5] and in [6].

Take `O=C(O)C=CC(F)(C(F)(F)F)C(F)(F)F`: the compound was classed as inactive in experiment [7], in [3], in [4], in [5] and in experiment [6].

Turning to `CCCCN(CC)C(=O)SCCC`, the compound was called inactive in [3], in experiment [4] and in experiment [6].

Regarding `CCCCc1ccccc1`, the result in experiment [8], in experiment [2] and in experiment [9] was inactive.

Regarding `O=C(O)C1C(C(=O)O)C2(Cl)C(Cl)=C(Cl)C1(Cl)C2(Cl)Cl` (stereo unspecified), the compound was called inactive in [7], in experiment [2], in experiment [3], in [4], in [5] and in experiment [6].

For the compound `CO/N=C(/C(=O)OC)c1ccccc1COc1ccccc1C`, the compound was classed as inactive in experiment [8], in experiment [5] and in experiment [6].

As for `CC(C)(C)c1ccc(O)cc1`, the outcome in [8], in experiment [2], in [5] and in experiment [6] was inactive.

Turning to `Nc1ccc(Sc2ccc(N)cc2)cc1`, the compound was called inactive in experiment [4], in experiment [6] and in experiment [9].

As for `O=[N+]([O-])c1ccccc1`, the compound was classed as inactive in experiment [3] and in [5].

For `CCOS(=O)(=O)OCC`, the outcome in [3], in experiment [5] and in experiment [6] was inactive.

As for `[N-]=[N+]=[N-]`, in [3], the AC50 is 100 µM (active). The result in experiment [5] and in experiment [9] was inactive.

Consider `CC1(C)CN=C(NN=C(/C=C/c2ccc(C(F)(F)F)cc2)/C=C/c2ccc(C(F)(F)F)cc2)NC1`, for which the outcome in [7], in experiment [8] and in experiment [9] was inactive.

`CCCCC(CC)COP(=O)(Oc1ccccc1)Oc1ccccc1` (stereo unspecified): the call in [8], in experiment [4], in [5] and in experiment [6] was inactive. For the same compound, the half-maximal activity concentration (AC50) in experiment [9] was 21.8 µM (active).

For `CCN(CC)C1CCCCC1`, the compound was classed as inactive in experiment [4], in experiment [5] and in [6].

With `O=C(O)C(F)(F)OC(F)(F)C(F)(F)OC(F)(F)C(=O)O`, the compound was called inactive in experiment [8], in experiment [5] and in experiment [6].

For the compound `Cc1cc(C)c(C(=O)P(=O)(c2ccccc2)c2ccccc2)c(C)c1`, the outcome in experiment [8] was inactive. For the same compound, the half-maximal activity concentration (AC50) in [5] was 173 µM (active).

`ClC(Cl)(Cl)c1ccccc1`: the compound was classed as inactive in experiment [3], in experiment [5] and in experiment [9].

For the compound `Cc1cccc(N)c1`, the compound was called inactive in [3], in experiment [4], in experiment [5] and in experiment [6].
